Screens deposited in PubChem BioAssay by several laboratories.
Mdm2-MdmX inh: inhibitors of human Mdm2-MdmX association, primary screen, cell-based, luminescence, split luciferase, SaOS-2, uHTS | Protein Mdm4 (Homo sapiens) + E3 ubiquitin-protein ligase Mdm2 (Homo sapiens), … | SaOS-2 split-luciferase Mdm2/MdmX complementation | inhibition, % at 8 µM | hit rate 3% among 330,000 | AID 485346, 2010;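 active = inhibition of at least 50% at 8 µM in the primary screen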
Beta apoptosis: inhibitors of cytokine-induced beta cell apoptosis, primary screen, luminescence; INS-1E cytokine-induced death, ATP luminescence, 48 h; percent of positive-control rescue, neutral wells zero; protection from apoptosis, % (test concentration not listed); hit rate 0.8% among 300,000;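 active = Every replicate reaches about 75%, or at least half do and their mean reaches it too, limit read from the data; inconclusive = At least half of replicates reach the limit but their mean does not; inactive = Under half of replicates reach the limit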;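 note: 0% = cytokine-treated negative control wells and 100% = positive control rescue; higher means more ATP so stronger rescue from cytokine killing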
Calb FLC: C. albicans growth inhibition with fluconazole, primary screen, CaCi-2 strain, Alamar Blue fluorescence; hit rate 0.57% among 300,000; C. albicans CaCi-2 (fluconazole-resistant clinical isolate) + fluconazole, 48 h; growth inhibition, % (concentration not given with the values);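 active = growth inhibition above about 58% in most replicates, limit read from the data, passing the limit was not always enough; inconclusive = exactly half the replicates above a set limit; inactive = most replicates below a set limit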;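 note: all wells also contain fluconazole at 8 µg/ml as a sub-toxic cotreatment; 0% = median of DMSO wells and 100% = median of geldanamycin control wells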
SKKanGAS inh: S. pyogenes SKKanGAS growth inhibitors in kanamycin, primary screen, streptokinase expression inhibitor project, SKKanGAS strain, BacTiter-Glo luminescence; hit rate 1.3% among 300,000; AID 1662, 2009; inhibition, % at 7.5 µM; 6 h;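 active = mean replicate score, as percent of positive control median, at least 50; inconclusive = mean below 50 but one replicate at or above 50; inactive = mean and every replicate below 50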;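 note: strain carries kanamycin resistance gene driven by streptokinase promoter and grows in 40 µg/ml kanamycin; loss of luminescence reflects streptokinase promoter inhibition or plain growth inhibition; 0% = median of DMSO wells and 100% = positive control at its reference dose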
CSC inhib: cancer stem cell viability inhibitors, primary screen, luminescence; cancer stem cell-like cells viability; inhibition, % at 7.5 µM; hit rate 1.1% among 300,000; in the data active = inhibition above about 75%; inconclusive = no clear call, values can overlap the other calls; tested in HMLE shEcad cells
MPTP block: mitochondrial permeability transition pore inhibitors, primary screen, biochemical, isolated mouse mitochondria, absorbance | Ca2+ swelling absorbance, 30 min | inhibition, % at 10 µM | hit rate 1.4% among 360,000;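 active = inhibition of 50% or more, scaled per plate between neutral and stimulator controls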;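 note: 0% = DMSO wells given calcium and 100% = 1 mM EGTA wells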
Rh123 counter: fluorescence retest of MPTP screen hits in isolated mitochondria, single concentration | AID 624504, 2012 | membrane potential, Rhodamine 123 fluorescence | hit rate 78% among 5,000 | shares compounds with MPTP block | inhibition, % at 10 µM; in the data active = inhibition above about 22%;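 note: 0% = DMSO vehicle and 100% = positive control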
MPTP abs DR: mitochondrial permeability transition pore inhibitors, dose response, biochemical, absorbance, uHTS hits; hit rate 58% among 780; IC50, µM; isolated mitochondria swelling; AID 651561, 2012; shares compounds with MPTP block; in the data active = IC50 below about 20 µM
MPTP cs DR: fluorescent counter-screen in isolated mitochondria, dose response, counter-screen for MPTP inhibitor project, biochemical, fluorescence, uHTS hits. IC50, µM. shares compounds with MPTP block. hit rate 49% among 780. AID 651564, 2012. isolated mitochondria counterscreen, fluorescence read-out; in the data active = IC50 below about 80 µM
Active calls of the source: *; i = inactive; ? = inconclusive; · = no result given. A selection: hits, their analogues and other compounds. The true share with any hit is near 5.4%.

SMILES	Mdm2-MdmX inh	Beta apoptosis	Calb FLC	SKKanGAS inh	CSC inhib	MPTP block	Rh123 counter	others
CCN(CC)C(=O)c1scc2c1OCCO2	13.6	1.8	2.5	-2.7	25.1	0.5	·
O=C(O)c1cc(S(=O)(=O)NCCOc2ccccc2)ccc1Cl	4.4	-0.2	·	·	11.5	-2.2	·
O=C(CNC(=O)c1ccc(N2C(=O)c3ccccc3C2=O)cc1)OCC(=O)c1ccc(Cl)cc1	8.2	-7.0	·	·	-9.3	1.3	·
CCC(=O)Nc1cccc(NC(=S)NC(=O)c2cccs2)c1	-91.7	-6.5	4.8	-8.2	-7.5	1.1	·
COCCn1c(SCC(=O)Nc2cc(C)on2)nc2c([nH]c3ccccc32)c1=O	·	·	·	·	·	-0.2	·
COc1ccccc1C(=O)NC(=S)NNC(=O)c1sc2ccccc2c1Cl	42.3	11.6	4.2	118.5*	55.1	95.1*	-6.8
COC1(NS(=O)(=O)c2ccc(Br)cc2)C(C)=CC(=O)C=C1C	6.2	-1.1	5.4	-4.6	-3.9	77.5*	3.5	MPTP abs DR=i;MPTP cs DR=>80
COc1ccc(C(=O)N2CCN(c3ccc([N+](=O)[O-])c(NCCc4ccc(OC)c(OC)c4)c3)CC2)cc1	22.2	106.5*	2.5	27.0	8.4	85.0*	15.5	MPTP abs DR=6.01*;MPTP cs DR=<2.5*
COc1ccc(C(=O)/C=C2/C(=O)Nc3ccccc32)cc1	43.5	1.6	10.2	2.0	?	1.0	·
c1ccc(CNCCC(Cc2ccccc2)c2ccco2)cc1 (configuration not stated)	18.8	-10.7	-12.0	1.2	30.7	23.2	·
Cc1ccc(C(OCC(O)CNC(CO)C(O)c2ccc([N+](=O)[O-])cc2)c2ccccc2)cc1 (configuration not stated)	31.1	-1.4	1.8	-0.2	-5.1	85.4*	-10.4	MPTP abs DR=17*;MPTP cs DR=62.1*
O=C(NCc1cccc(C(F)(F)F)c1)c1[nH]c(C(F)(F)F)nc1-c1ccccc1	·	·	·	·	·	50.8*	99.1*
COc1cc(CCc2ccccc2)c(C(=O)O)c(O)c1C/C=C(/C)CCC=C(C)C	17.6	·	·	·	·	86.6*	55.7*
CCOC(=O)c1c(/N=C/c2cc(C)ccc2O)sc2c1CCN(C)C2	-13.3	-0.6	-1.4	-1.6	-5.1	85.1*	-17.0	MPTP abs DR=>100;MPTP cs DR=76*
CNC(=O)c1c(NC(=O)CCS(=O)(=O)c2ccc(C)cc2)sc2c1CCN(C(=O)OC)C2	-1.8	·	14.3	-6.6	-1.5	0.6	·
Oc1ccc(C[C@@H]2CNC(=S)N2CCc2cc(C(F)(F)F)cc(C(F)(F)F)c2)cc1	8.0	-0.4	-24.2	3.8	3.6	1.2	·
Cc1cc(C(C)(C)C)ccc1OCCOCCN1CCCC1	11.0	-2.8	-22.1	6.5	53.7	53.7*	3.5	MPTP abs DR=12.1*;MPTP cs DR=24.2*
CNC(=S)/N=C/NOCc1ccc(Cl)cc1Cl	23.1	·	92.9*	-1.2	-2.5	101.2*	95.3*
CCOc1ccc(C(C(=O)NC2CCCCC2)N(C(=O)c2csnn2)C2CC2)cc1 (configuration not stated)	5.3	-2.0	14.2	13.6	0.7	-0.9	·
COC(=O)c1c(NC(=O)c2ccnn2C)sc(C)c1C	29.9	2.4	20.3	10.4	12.1	0.2	·
CC(=O)Nc1ccc(NC(=O)CSc2nnc3ccc(-c4ccccn4)nn23)cc1	7.8	·	6.2	1.2	-11.9	0.4	·
CCCCn1c(N)c(N(CCOC)C(=O)COC(=O)C(C)Oc2ccc(Cl)cc2)c(=O)[nH]c1=O (configuration not stated)	-19.6	1.2	-5.3	-1.4	-14.1	0.3	·
Cc1ccccc1OCCC(=O)Nc1cccc(S(=O)(=O)Nc2ccccc2Cl)c1	22.2	0.1	32.8	10.9	-0.5	77.3*	75.3*
COc1cc2c(cc1OC)CN(CC(=O)Nc1cccc(C(F)(F)F)c1)CC2	16.4	-5.4	-6.5	2.7	-9.5	0.4	·
O=C(/C=C/c1cccs1)Nc1ccc([N+](=O)[O-])cc1	-77.7	8.6	-2.6	-0.5	17.8	81.0*	74.5*
SMILES	Mdm2-MdmX inh	Beta apoptosis	Calb FLC	SKKanGAS inh	CSC inhib	MPTP block	Rh123 counter	others
CCCCn1c(N)c(-c2nc3ccccc3s2)c2c([N+](=O)[O-])nn(C)c(=O)c21	32.6	14.9	-5.6	13.2	9.4	97.4*	-1.2	MPTP abs DR=12.1*;MPTP cs DR=6.21*
CCSC1=NSC2=NC(=O)/C(=C\c3coc4ccccc4c3=O)C(=N)N12	·	-0.7	·	·	12.3	101.0*	74.1*
CCOc1ccc(NC(=O)CN(C)C(=O)C2CSC3(C)CCC(=O)N23)cc1OCC (configuration not stated)	15.4	0.7	·	·	·	-3.0	·
O=[N+]([O-])c1cc(-n2cnnn2)ccc1N1CCC(Cc2ccccc2)CC1	18.2	17.6	22.4	23.5	51.8	75.3*	57.0*
Cc1cccc(OCC(=O)Nc2nc3ccc([N+](=O)[O-])cc3s2)c1	7.9	-2.4	?	2.0	40.7	66.7*	87.4*
O=C(Cn1c(COc2ccccc2)nc2ccccc21)Nc1cc(Cl)cc(Cl)c1	43.8	·	30.0	10.8	10.6	91.9*	93.9*
CC(=O)c1ccc(OCc2ccc(Oc3c(Cl)cccc3[N+](=O)[O-])cc2)cc1	5.2	0.6	7.2	11.1	14.9	55.7*	35.7*
Cc1csc(CNc2ncnc3ccc(-c4cccnc4)cc23)c1	12.1	1.0	·	·	·	0.4	·
N#C/C(=C(/O)COC(=O)c1ccc(C#N)cc1)c1nc2ccccc2s1	0.5	0.5	15.9	25.8	-0.3	78.6*	88.4*
CC(C)(C)c1cc(C(=O)N/N=C/c2ccc(F)cc2)n(-c2ccccc2)n1	13.1	9.2	-4.2	0.9	58.6	2.4	·
Cc1cc(N=Nc2ccccc2C(=O)O)c(C)c(C)c1O	-8.4	11.7	6.6	28.2	-2.2	55.9*	36.2*
Cc1cccc(NC(=O)c2ccc(NCCO)c([N+](=O)[O-])c2)n1	-40.3	1.7	4.1	-3.7	-4.4	0.6	·
COc1ccc(CCNCC(O)COc2cccc(Br)c2)cc1 (configuration not stated)	-11.3	1.4	9.2	-6.8	50.2	60.1*	-6.3	MPTP abs DR=5.13*;MPTP cs DR=46.9*
O=C(Cn1nnc(-c2ccccc2)n1)N/N=C/c1cc([N+](=O)[O-])c(Cl)cc1Cl	-24.9	-5.5	4.7	-6.2	-4.5	18.6	·
CCOc1cc(C(=O)Nc2ccc(F)cc2)cc(Br)c1OC	37.4	9.1	-1.3	-5.6	-10.6	66.8*	79.2*
